Results taken from the supplement of paper PMC10105736.
Unmarked numbers belong to inactive results.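 The calls were made as follows: active = MAPPIT score above the 99th percentile of random reference set scores in the same batch; inactive = at or below it.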

Columns and labels:
Assay in all cases: MAPPIT interaction score (arbitrary units); higher = stronger binary interaction signal, active = hit call of the paper
CG14764 = details: MAPPIT configuration: N-N; pair source set: Curagen_low_conf
CG6933 = details: MAPPIT configuration: N-N; pair source set: Lit-BS-16
CG14190 = details: pair source set: RRS
CG42512 = details: pair source set: RRS
CG14464 = details: MAPPIT configuration: N-N; pair source set: RRS
CG14818 = details: MAPPIT configuration: N-N; pair source set: screen_2
Tm1 = details: MAPPIT configuration: N-N; pair source set: screen_1
dgrn = details: MAPPIT configuration: N-N; pair source set: screen_1
CG14074 = details: MAPPIT configuration: N-N
Su(var)2-10 = details: MAPPIT configuration: N-C; pair source set: screen_3
TrxT = details: MAPPIT configuration: N-N; pair source set: screen_2
GstO3 = details: MAPPIT configuration: N-N; pair source set: DPIM
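Also: HEK293T cells with Epo stimulation, STAT-responsive firefly luciferase reporter, fold induction versus unstimulated cells divided by the larger fold induction of two negative controls lacking either bait or prey.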

B1: cad (protein)
chain: MVSHYYNTLPYTQKHSAANLAYASAAGQPWNWTPNYHHTPPNHQFLGDVDSSHAAHHAAAAHQMYYNSHHMFHSAAAASAGEWHSPASSTADNFVQNVPTSAHQLMQQHHHHHAHASSSSASSGSSSSGGAPGAPQLNETNSSIGVGGAGGGGGVGGATDGGPGSAPPNHQQHIAEGLPSPPITVSGSEISSPGAPTSASSPHHHLAHHLSAVANNNNNNNNNNNSPSTHNNNNNNNSVSNNNRTSPSKPPYFDWMKKPAYPAQPQPGKTRTKDKYRVVYTDFQRLELEKEYCTSRYITIRRKSELAQTLSLSERQVKIWFQNRRAKERKQNKKGSDPNVMGVGVQHADYSQLLDAKAKLEPGLHLSHSLAHSMNPMAAMNIPAMRLHPHLAAHSHSLAAVAAHSHQLQQQHSAQMSAAAAVGTLSM
MAPPIT interaction score (CG14764): -0.0445
MAPPIT interaction score (CG6933): -0.219

B2: tut (protein)
chain: MDFESKYCTSQVNGTITITTRKVLDENLKSLLDEGKGELFLSCIPRNHSCSPRWIVEVASELGEVYIMRYKIDFSGNSRGYAYLQYINVDLKESAMQYLPMRFRQLCMCLRVEPSTNNRELVLKNVESSLRPWQVYQEMLKIHPFTIVRVYEYQLDQFFYIFEYRNNDSAASAHQRVRNSIRKFGEHAHISWLTAENILSRASGSFCFQREVSQNRTRRVPPRQKGCFKF
MAPPIT interaction score (CG14190; MAPPIT configuration: N-C): 0.351
MAPPIT interaction score (CG14190; MAPPIT configuration: N-N): -0.511
MAPPIT interaction score (CG42512; MAPPIT configuration: N-C): -0.391
MAPPIT interaction score (CG42512; MAPPIT configuration: N-N): 0.0427

B3: Cdk12 (protein)
chain: MHASSAAATALVEYSDVSSEDFSDQEAGDLDADAGKGAGNIKKPKPAPDNQFSKGRLDAKPDKEGYDNYRSRRAEDSSDPVAAGSRQTSSSEATNPREEPSQASNTSKDELWGREIYMSSDSIDTDELEAEMKRQKRKKQKKEKHKHKSKKKSKKRKKKRAKSYSSIDSMSDNDINALLDRRYTPPTAPSKSNERTVSAAPSSFTPHNLKESSSPATPPPVRRPNTNSNYYGESSLETANSALGSNLQVTVTNKQSISNRLRSPPPSSRSSGNGPRFGNSPRTPPPSHYSSSGGGGVGSGSVVRDSRSSRYVNSPHKEDVSAHHRSSHDHGYQGRYSGAGSSSHDTRKVKRLSPELDRYNHQPSTPPHKRRKFSDGREVGLGNFEHSRHHSGKYERYSRDRYSRRSSRSPSVQHSRSRQSPSGGLSSGSNAFRHGGSHKHKYGTTVSSTPSHTTRTSKRASGTGTSGDRYSRSPRTSSRYMESSPPSPVGASGSHHYHHRRSPRMRQRTRGDSRRRSPSSASSESSASRSRSPTSRDLKHKREEYIKKISETSLFAELVKDRHKRQKALKEIIERQEENSNSNSNGALTINDNSSSVDGNTPNAADGRSAPGSGTPAAASTTSNGLQALGSKPDLDLNNIPMPNKQNDSVVSNPASNADVPDSVAQLKQPLLVPPFSASKNNIKPKSLTSLPLPPGMNVLDLAGARSPSPGQKKESDEKNVTSSGSANKSVLNLPMPPVIPGSEELSGDDDVIDSPEDFDAPAVGTVHGHGGGPGTTRQRPVILNRRDSRNNVRDWGERCVDVFEMIAQIGEGTYGQVYKARDHHTNDMVALKKVRLEHEKEGFPITAVREIKILRQLNHRNIVNLHEIVTDKQDAVEFRKDKGSFYLVFEYMDHDLMGLLESGMVDFNEENNASIMKQLLDGLNYCHKKNFLHRDIKCSNILMNNRGKVKLADFGLARLYNADDRERPYTNKVITLWYRPPELLLGEERYGPSIDVWSCGCILGELFVKRPLFQANAEMAQLETISKICGSPVPAVWPNVIKLPLFHTLKQKKTHRRRLREDFEFMPAPALDLLDKMLDLDPDKRITAEDALRSPWLRKINPDEMPTPQLPTWQDCHELWSKKRRRQMREQQESLPPTVIASTKYQQHGATMVGDA
MAPPIT interaction score (CG14464): 0.381

B4: CG10681 (protein)
chain: MSHLGLADVHQSEDATPDLESFTGFGNSAAEAFIQSLAGMVNQGDVETMIRAQKQMLQRFEKTNEMLLNCNALSQSRLKSASEDFKRHVKCLSEMKKDLDYIFRKIRIIKQKLQSQFPAIYAEVQPQRSSLAEEAEDDTEAQAKKTAETPAPAAAKPVLSTKKSAATIEYVQMEEAVDNGTVEIENELIKRVCSVETANPNDSSDCTSEDTG
MAPPIT interaction score (CG14818): 5 (active)
MAPPIT interaction score (Tm1): 2.36
MAPPIT interaction score (dgrn): 0.165

B5: z (protein)
chain: MSAQGEGGGAGGSGGGGAGSDGGGNAGQSSTGSGTVAVTNGGNSSAKNQLPLTPRFTAEEKEVLYTLFHLHEEVIDIKHRKKQRNKYSVRETWDKIVKDFNSHPHVSAMRNIKQIQKFWLNSRLRKQYPYRDGSSSNLSSGSAKISSVSVSVASAVPQQQQQQHHQQHDSVKVEPEYQISPDASEHNPQADTFDEIEMDANDVSEIDEDPMEQQQQQQQEAQAQAQAQAQAQAQVQSAAAEMQKMQQVNAVAAAAAANATMINTHQINVDQISAEKLTLNDLLHFKTARPREEIILIKHPEATATQIHTIPTQAQQHPMATITAGGYNQQIISEIKPQQITLAQYQAQQQQQAQAQAQAQAQAQAQAQAQAQAQAQAQQLAQQQLAAAQHQQLAAAVQVHHQQQQQQQAAVAVQQQQAAAAAAVKMQLTAATPTFTFSALPTVTAATTVPAAVPVPVATASSGSANSVAVNTSTASSVSINNTSLGGGGGNGATNSSATAADSFEERMNYFKIREAELRCKEQQLATEAKRIELNKAQDELKYMKEVHRLRVEELTMKIRILQKEEEQLRKCSTS
MAPPIT interaction score (CG14074; pair source set: screen_2): -0.404
MAPPIT interaction score (Su(var)2-10): 1.09
MAPPIT interaction score (TrxT): -0.122

B6: PI31 (protein)
chain: MESGSTAKTGDFFYGWDLLYKTVKADVSKKSDLLIALVHFLLTKHYNFRCVGVGDDKTLPEEEGSELLPDSWNDDDTKYSLRYVHDKMLYLLLGHITEGSLLINLLDINTKKVSNICVEPETLVPEVKGGITTIMPSASEIVERYRRELLDPVFTGNSREVTTQTTNSPRPIGSDPDPLRIGEPRRGGSFIPSAFEPRPFGFPDVGRGDLDPLGRGGHGNLFSFPSRPNMGPGPVPRFDPFNPLNPNRPGQGGINPDHMRPPDWNPDYYM
MAPPIT interaction score (CG14074; pair source set: screen_1): -0.274
MAPPIT interaction score (GstO3): 0.447
